The list is not random: actives were taken first. Their share in the collection is about 0.87%.
RECQ1 inh: qHTS Assay for Inhibitors of RecQ-Like Dna Helicase 1 (RECQ1). ATP-dependent DNA helicase Q1 (Homo sapiens), P46063. RECQ1 DNA unwinding, red fluorescence kinetic read. Potency, µM (highest dose often 57.3 µM), for inactives: top-dose activity, negative = inhibition, hits mostly inhibitors. hit rate 0.54% among 240,000. AID 2549, 2010;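 note: plate controls were vehicle for no effect and no enzyme for full effect; nearly all actives have a fitted effect of over 30% in size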
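50 nM RECQ1T1 preincubated 15 min with compound in Tris pH 8.0 buffer with MgCl2, DTT, Tween-20 and 2.5 ug/ml poly(dI-dC); started with 200 nM TAMRA/BHQ-2 forked duplex and 2 mM ATP. Unwinding read as fluorescence (525/598 nm), two reads 2 h apart.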
BLM helicase inh: qHTS Assay for Inhibitors of Bloom's syndrome helicase (BLM). RecQ-like DNA helicase BLM (Homo sapiens), P54132. recombinant BLM DNA unwinding, fluorescence dequenching. Potency, µM (titrated, usually from 56.1 µM), without a hit: at the top dose activity change, negative = inhibition, actives largely listed as inhibitors. hit rate 0.2% among 350,000;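 note: plate controls were vehicle for no effect and no enzyme for full effect; nearly all actives have a fitted effect of over 35% in size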
FEN1 inh-1: qHTS Assay for the Inhibitors of Human Flap endonuclease 1 (FEN1); P39748; Recombinant FEN1 flap cleavage, fluorescence, 15 min; Potency, µM (top dose mostly 114 µM), without a hit: at the highest dose activity change, negative = inhibition, most hits filed as inhibitors; hit rate 0.35% among 390,000; AID 588795, 2011; note: % is set by controls: 0 for no effect and ±100 for the full control effect; nearly all actives have a fitted effect of over 65% in size
Target sequence (P39748 whole entry, looked up): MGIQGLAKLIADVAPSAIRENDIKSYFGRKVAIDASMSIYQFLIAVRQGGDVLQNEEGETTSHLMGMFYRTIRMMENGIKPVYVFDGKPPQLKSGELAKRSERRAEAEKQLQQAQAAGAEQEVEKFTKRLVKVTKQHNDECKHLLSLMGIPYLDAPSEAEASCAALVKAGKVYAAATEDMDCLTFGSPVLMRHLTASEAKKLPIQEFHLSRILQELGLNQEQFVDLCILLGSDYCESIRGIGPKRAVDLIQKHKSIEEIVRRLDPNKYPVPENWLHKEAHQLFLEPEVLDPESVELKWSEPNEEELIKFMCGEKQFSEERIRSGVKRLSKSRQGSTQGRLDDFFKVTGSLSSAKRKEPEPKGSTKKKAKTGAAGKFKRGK
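FEN1 at 10 nM preincubated with compounds 15 min at room temperature, then flap DNA substrate added at 50 nM final. Signal read at 0 and 15 min; concentration-response fitted with four-parameter Hill equation.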
APEX1 inh: qHTS Assay for Inhibitors of the Human Apurinic/apyrimidinic Endonuclease 1 (APE1); AID 2517, 2012; hit rate 0.35% among 350,000; Potency, µM (titrated, usually from 65.8 µM), for inactives: at the top dose activity change, negative = inhibition, actives largely listed as inhibitors; DNA repair nuclease/redox regulator APEX1 (Homo sapiens), P27695; recombinant APE1, TAMRA/BHQ-2 abasic DNA cleavage fluorescence;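 note: plate controls were vehicle for no effect and reference inhibitor for full effect; nearly all actives have a fitted effect of over 55% in size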
Target sequence (P27695 whole entry, looked up): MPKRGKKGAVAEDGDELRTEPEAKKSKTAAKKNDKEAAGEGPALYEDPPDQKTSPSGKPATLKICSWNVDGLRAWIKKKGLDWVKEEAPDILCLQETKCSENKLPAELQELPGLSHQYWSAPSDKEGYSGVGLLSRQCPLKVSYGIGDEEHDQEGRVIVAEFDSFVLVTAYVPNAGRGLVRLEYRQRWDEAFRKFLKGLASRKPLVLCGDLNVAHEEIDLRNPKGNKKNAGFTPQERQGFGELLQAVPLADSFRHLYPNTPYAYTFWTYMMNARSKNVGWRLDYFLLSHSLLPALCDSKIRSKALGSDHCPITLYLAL
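Enzyme (0.75 nM final) and test compound are incubated 15 min at room temperature before adding 50 nM quenched THF abasic-site duplex. Cleavage dequenches TAMRA, followed at 525/598 nm over three reads one minute apart.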
WRN inhibitor: qHTS for Inhibitors of WRN Helicase | WRN helicase unwinding, fluorescent forked duplex, kinetic | hit rate 0.46% among 360,000 | Potency, µM (highest dose often 114 µM), for the others: top-dose activity change, negative = inhibition, actives largely listed as inhibitors | AID 651768, 2012 | Bifunctional 3'-5' exonuclease/ATP-dependent helicase WRN (Homo sapiens), Q14191; note: % is set by controls: 0 for no effect and ±100 for the full control effect; nearly all actives have a fitted effect of over 55% in size
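Kinetic red-fluorescence monitoring (525/598 nm) tracks WRN helicase activity after 100 nM fluorophore-quencher forked duplex and 2 mM ATP are added to 20 nM enzyme pretreated 15 min at room temperature with compound.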
FEN1 inh-2: qHTS Assay for the Inhibitors of FEN1: Confirmatory Assay for Cherry-picked Compounds | AID 720498, 2013 | FEN1 flap cleavage, TAMRA/BHQ2 fluorogenic DNA substrate | hit rate 79% among 880 | shares compounds with FEN1 inh-1 | Potency, µM, actives largely listed as inhibitors; note: nearly all actives have a fitted effect of over 60% in size
Numbers without * were called inactive; [ ] = another dose, or the depositor's remark. Calls come from the whole dose curve; as a rule, active = well fitted curve in the direction sought with a large enough effect; inconclusive = small, poorly fitted or top-dose-only effect, or another doubt; inactive = no such curve, though single readings can be large; an effect the other way counts as inactive or inconclusive. Potency is the fitted concentration of half-maximal effect.

COc1cc(/C=C2\SC(=S)N(NS(=O)(=O)c3ccc(C)cc3)C2=O)ccc1O was read as RECQ1 inh 22µM*, BLM helicase inh -17%, FEN1 inh-1 -26%, APEX1 inh -11%, WRN inhibitor 45µM* and FEN1 inh-2 67*.
For CNC(=O)CSc1nnc(-c2ccco2)n1-c1cc(C)ccc1C the results were BLM helicase inh -2%, FEN1 inh-1 -1%, APEX1 inh 47% and WRN inhibitor -2%.
CCOC(=O)c1cc2c(=Cc3ccc(N(C)C)cc3)c3ccccc3n2[n+]1C was read as FEN1 inh-1 22µM*, WRN inhibitor 16µM* and FEN1 inh-2 34*.
For NC1CCN(c2c(F)cc3c(=O)c(C(=O)O)cn(C4CC4)c3c2Cl)C1 (centres undefined) the results were RECQ1 inh 3%, BLM helicase inh 28%, FEN1 inh-1 32µM*, APEX1 inh 5%, WRN inhibitor -3%[11.6 µM] and FEN1 inh-2 inconclusive.
`COc1ccc(NC(=O)CSc2ncc3c(n2)-c2ccccc2N(Cc2ccc(C)cc2)S3(=O)=O)cc1Cl` gave BLM helicase inh -6% and FEN1 inh-1 10%.
For CCCCC(Sc1nc2cc3c(cc2c(=O)n1CCCC(=O)NCc1ccc(OC)cc1)OCO3)C(=O)OCC (centres undefined) the results were BLM helicase inh -10% and FEN1 inh-1 -23%.
Screening Cc1ccc(CCNC(=O)CCN2N=C(c3ccc(C)cc3)CCC2=O)cc1 returned BLM helicase inh 3% and FEN1 inh-1 -1%.
Screening Cc1ccc(N(CC(=O)Nc2cc(C)ccc2C)S(=O)(=O)c2c(C)noc2C)cc1 returned BLM helicase inh -9% and FEN1 inh-1 3%.
`C#CCN1C(=O)S/C(=C\c2ccc(-c3ccc(C(=O)O)cc3C)o2)C1=O` gave BLM helicase inh -26%, FEN1 inh-1 inconclusive, APEX1 inh inconclusive, WRN inhibitor inconclusive and FEN1 inh-2 inconclusive.
O=S(=O)(c1ccc2ccccc2c1)N1CCN(c2nc(-c3ccccc3)nc3ccccc23)CC1 was read as FEN1 inh-1 -8%.
CCOc1ccc(S(=O)(=O)N(C(=O)c2ccco2)c2cc3sc(=O)oc3c3ccccc23)cc1 was read as RECQ1 inh -5%, BLM helicase inh -11%, FEN1 inh-1 1%, APEX1 inh 0% and WRN inhibitor inconclusive.
O=C(ONC(=O)C1CCCCC1C(=O)NOC(=O)c1ccccc1)c1ccccc1 (centres undefined) was read as FEN1 inh-1 18µM*, WRN inhibitor 1%[11.6 µM] and FEN1 inh-2 13*.
For COc1cc2c(=O)c(S(=O)(=O)c3ccc(F)cc3)cn(Cc3ccc(Cl)cc3)c2cc1OC the results were BLM helicase inh 0% and FEN1 inh-1 -3%.
`CCC(=O)N1c2ccc(S(=O)(=O)NCc3ccc(F)cc3)cc2CC1C` (centres undefined) gave BLM helicase inh 0% and FEN1 inh-1 -3%.
`Cc1ccc(-n2cccc2/C=C2/C(=N)N3C(=NC2=O)SN=C3S(C)(=O)=O)cc1Cl` gave RECQ1 inh -10%, BLM helicase inh 28µM*, FEN1 inh-1 inconclusive, APEX1 inh 17%, WRN inhibitor inconclusive and FEN1 inh-2 85*.
Screening Nc1nccnc1C(=O)OCC(=O)Nc1ccc2[nH]c(=O)[nH]c2c1 returned FEN1 inh-1 inconclusive, APEX1 inh -1%, WRN inhibitor inconclusive and FEN1 inh-2 inconclusive.
For c1ccc2c(c1)-c1cccc3cncc-2c13 the results were FEN1 inh-1 inconclusive, WRN inhibitor 0%[11.6 µM] and FEN1 inh-2 inconclusive.
Screening CCOc1ccccc1OCC(=O)O returned RECQ1 inh -11%, BLM helicase inh -2%, FEN1 inh-1 1%, APEX1 inh 2% and WRN inhibitor -5%.
For COC(=O)C1=COC(OC2OC(CO)C(O)C(O)C2O)C2C1C=CC2(O)CO (centres undefined) the results were RECQ1 inh -15%, BLM helicase inh -6%, FEN1 inh-1 -1%, APEX1 inh 7.9µM*, WRN inhibitor -23% and FEN1 inh-2 inconclusive.
`Cc1cc(C)c2c(N)c3cccc(C)c3nc2n1` gave RECQ1 inh -3%, BLM helicase inh 253%, FEN1 inh-1 25µM*, APEX1 inh inconclusive, WRN inhibitor 0% and FEN1 inh-2 15*.
`Cc1[nH]c2ccccc2c1C(=O)C(C)OC(=O)c1ccc([N+](=O)[O-])o1` (centres undefined) gave RECQ1 inh -8%, BLM helicase inh -7%, FEN1 inh-1 inconclusive, APEX1 inh -1%, WRN inhibitor -2%[11.6 µM] and FEN1 inh-2 19*.
`CCOc1cc(/C=C2\SC(=S)N(NC(=O)c3cccnc3)C2=O)ccc1O` gave RECQ1 inh 18µM*, BLM helicase inh -7%, FEN1 inh-1 inconclusive, APEX1 inh inconclusive, WRN inhibitor 56µM* and FEN1 inh-2 85*.
`Cc1cc2c(s1)c1c(n2C)C(=O)N(Cc2ccccc2F)C1` gave APEX1 inh -21%.
Screening Cc1cc2[nH]c3c4ccccc4nc(C)c3c2cc1C returned FEN1 inh-1 inconclusive, WRN inhibitor 22%[11.6 µM] and FEN1 inh-2 6.7*.
`O=C1c2cccc3cccc(c23)C(=O)N1OS(=O)(=O)c1ccc(Br)cc1` gave RECQ1 inh 1%, BLM helicase inh 8%, FEN1 inh-1 inconclusive, APEX1 inh -6%, WRN inhibitor 8%[11.6 µM] and FEN1 inh-2 11*.
CCCSc1cc(NCCOC(C)=O)c([N+](=O)[O-])c2nonc12 was read as RECQ1 inh -1%, BLM helicase inh -5%, FEN1 inh-1 -18%, APEX1 inh 0% and WRN inhibitor 16%.
For O=c1c2c(-c3ccccc3)csc2nc2c3ccccc3c(NCCN3CCOCC3)nn12 the results were RECQ1 inh 48%, BLM helicase inh 279%, FEN1 inh-1 40µM*, APEX1 inh inconclusive, WRN inhibitor 37% and FEN1 inh-2 21*.
For c1ccc(-c2nc(-n3ccnc3)nc(-n3ccnc3)n2)cc1 the results were RECQ1 inh -7%, BLM helicase inh 81%, FEN1 inh-1 inconclusive, APEX1 inh 9%, WRN inhibitor 27% and FEN1 inh-2 43*.
`CO/N=C\c1ccc(C(=O)N2[C@H](c3ccc(C)cc3)[C@@H](C)CC[C@H]2C(=O)OC)cc1` gave RECQ1 inh inactive[11.5 µM], BLM helicase inh 0%[12.4 µM] and APEX1 inh -5%[12.4 µM].

Compound activity deposited in PubChem BioAssay by National Center for Advancing Translational Sciences (NCATS).
